From PubChem BioAssay (NCI) come the findings set out here.

About 83,000 compounds went through this panel and 20% of them were active in at least one assay; those are over-represented in the sample as a whole.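 96-well plates, one dose, 48 hours. Percent growth reported; active if below 10.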 A number with no mark means an inactive call. The source made the active and inactive calls.

Some test systems named below: HCT-15 colon; HT29 colon; SNB-75 CNS; SNB-19 CNS; U251 CNS; PC-3 prostate; SK-MEL-5 melanoma; UACC-62 melanoma; LOX IMVI melanoma; SK-MEL-28 melanoma; SK-MEL-2 melanoma; SN12C renal; UO-31 renal; TK-10 renal; ACHN renal; CAKI-1 renal; A498 renal; CCRF-CEM leukemia; MOLT-4 leukemia.
What all share (assay): NCI-60 one-dose screen, 48 h (100 = growth as untreated, 0 = no growth, -100 = all killed)
Holding throughout (conditions): 10 µM

For `COc1cc(C2C(C#N)=C(c3c[nH]c4ccccc34)Nc3nc(N)[nH]c(=O)c32)cc(OC)c1OC` (stereo not given), the growth with HCT-15 colon was 105%; with HT29 colon it was 107%; in the experiment on SNB-75 CNS, 80%; with SNB-19 CNS, 66.5%; in the experiment with U251 CNS, 73.6%; in the experiment with PC-3 prostate, 62.8%. In addition, the growth in the experiment on SK-MEL-5 melanoma was 67.4%; in the experiment on UACC-62 melanoma it was 84.2%; in the experiment with LOX IMVI melanoma, 52%; with SK-MEL-28 melanoma it was 56.2%; with SK-MEL-2 melanoma it was 93.8%; in the experiment on SN12C renal, 90.9%. The growth in the experiment on UO-31 renal was 79.3%; with TK-10 renal it was 123%; in the experiment on ACHN renal, 95%; in the experiment with CAKI-1 renal, 95.2%; in the experiment on A498 renal it was 89.9%; in the experiment on CCRF-CEM leukemia, 53.5%. Moreover, the growth in the experiment with MOLT-4 leukemia was 98.2%.
On to `Nc1ncc(-c2ccc(C(F)(F)F)cc2)c(NC2CCCCCC2)n1`, for which the growth in the experiment with HCT-15 colon was 73.7%; in the experiment with HT29 colon, 31.5%; with SNB-75 CNS, 57.8%; with SNB-19 CNS, 49.9%; in the experiment with U251 CNS, 22.5%; in the experiment with PC-3 prostate, 12%. Also, the growth was 3.53% (active) with SK-MEL-5 melanoma; 0.46% (active) with UACC-62 melanoma; 48% in the experiment on LOX IMVI melanoma; 33.7% in the experiment with SK-MEL-28 melanoma; 0.455% (active) in the experiment on SK-MEL-2 melanoma; 29.9% in the experiment with SN12C renal. In addition, the growth was 23.6% in the experiment on UO-31 renal; 36.9% in the experiment on TK-10 renal; 16.4% in the experiment on ACHN renal; 55.8% in the experiment on CAKI-1 renal; 31.1% with CCRF-CEM leukemia; 57.5% with MOLT-4 leukemia.
For the compound `COc1ccc(NC(=O)c2sc3nc4c(cc3c2N)C(O)CCC4)cc1` (stereo not given), the growth is 95.5% in the experiment on HCT-15 colon; 97.8% in the experiment on HT29 colon; 110% with SNB-75 CNS; 97.1% with SNB-19 CNS; 105% with U251 CNS; 95.7% in the experiment on PC-3 prostate. Also, the growth in the experiment with SK-MEL-5 melanoma was 99.5%; in the experiment with UACC-62 melanoma, 98.9%; in the experiment on LOX IMVI melanoma it was 102%; with SK-MEL-28 melanoma, 102%; in the experiment with SK-MEL-2 melanoma, 96%; in the experiment with SN12C renal it was 99.8%. Also, the growth in the experiment with UO-31 renal is 86.4%; with TK-10 renal, 122%; in the experiment with ACHN renal, 113%; in the experiment on CAKI-1 renal it was 92.7%; in the experiment on CCRF-CEM leukemia, 101%; with MOLT-4 leukemia, 92.8%.
For the compound `Cn1c([N+](=O)[O-])cnc1C=C1C(=O)c2ccccc2C1=O`, the growth in the experiment on HCT-15 colon is 23.2%; in the experiment on HT29 colon, 56.1%; in the experiment with SNB-75 CNS, 51%; with SNB-19 CNS it was 85.1%; in the experiment on U251 CNS, 57.2%; with PC-3 prostate, 60.1%. Moreover, the growth in the experiment with SK-MEL-5 melanoma was 42.6%; in the experiment on UACC-62 melanoma, 17.5%; in the experiment on LOX IMVI melanoma, 21.7%; in the experiment on SK-MEL-28 melanoma, 39.2%; with SK-MEL-2 melanoma it was 1.67% (active); in the experiment on SN12C renal, 42.9%. The growth in the experiment with UO-31 renal was 20.7%; with TK-10 renal, 48.8%; in the experiment with ACHN renal, 37.4%; with CAKI-1 renal, 37.3%; in the experiment with A498 renal it was 70.1%; in the experiment with CCRF-CEM leukemia, 18.4%. The growth with MOLT-4 leukemia was 21.8%.
On to `CCNC(=S)NN`, for which the growth in the experiment with HCT-15 colon is 86.1%; in the experiment with HT29 colon, 56.2%; in the experiment on SNB-75 CNS, 77%; in the experiment on SNB-19 CNS, 97.2%; in the experiment on U251 CNS, 87.2%; with PC-3 prostate it was 60.7%. The growth in the experiment on SK-MEL-5 melanoma was 102%; in the experiment with UACC-62 melanoma, 99.2%; in the experiment on LOX IMVI melanoma, 96.8%; with SK-MEL-28 melanoma it was 107%; in the experiment on SK-MEL-2 melanoma it was 128%; in the experiment with SN12C renal, 81.7%. Also, the growth in the experiment with UO-31 renal is 68.4%; in the experiment with TK-10 renal it was 130%; in the experiment on ACHN renal, 96.4%; in the experiment on CAKI-1 renal it was 90.1%; in the experiment with A498 renal, 91.2%; in the experiment with CCRF-CEM leukemia, 46.2%. Further, the growth in the experiment with MOLT-4 leukemia was 73.3%.
As for `C=CCOc1ccc2c(c1)CC[C@@H]1[C@@H]2CC[C@]2(C)C(=O)/C(=N/O)C[C@@H]12`, the growth is 41.6% in the experiment with HCT-15 colon; 2.91% (active) with HT29 colon; 18.9% in the experiment with SNB-75 CNS; 69.5% in the experiment with SNB-19 CNS; 68.8% in the experiment on U251 CNS; 42.1% with PC-3 prostate. In addition, the growth in the experiment on SK-MEL-5 melanoma was 77.4%; with UACC-62 melanoma, 93.5%; in the experiment with LOX IMVI melanoma, 42.3%; in the experiment with SK-MEL-28 melanoma, 106%; in the experiment with SK-MEL-2 melanoma it was 54.6%; in the experiment on SN12C renal it was 39.3%. Further, the growth in the experiment with UO-31 renal is 27.6%; in the experiment with TK-10 renal, 9.46% (active); in the experiment with ACHN renal, 30.4%; in the experiment on CAKI-1 renal it was 10.7%; in the experiment with CCRF-CEM leukemia it was 6.37% (active); in the experiment on MOLT-4 leukemia, -31.7% (active).
Turning to `O=C(c1ccc(Cl)cc1)c1no[n+]([O-])c1C(=O)c1ccc(Cl)cc1`, the growth with HCT-15 colon was 95.7%; with HT29 colon it was 67.3%; in the experiment on SNB-75 CNS, 97.9%; with SNB-19 CNS, 115%; in the experiment on U251 CNS, 104%; in the experiment on PC-3 prostate, 92.9%. The growth was 98.3% with SK-MEL-5 melanoma; 118% with UACC-62 melanoma; -74.2% (active) with LOX IMVI melanoma; 117% in the experiment with SK-MEL-28 melanoma; 92% in the experiment on SK-MEL-2 melanoma; 86.4% in the experiment with SN12C renal. Also, the growth with UO-31 renal is -94.9% (active); in the experiment on TK-10 renal, 84.1%; with ACHN renal it was 39.7%; in the experiment on CAKI-1 renal it was -68.6% (active); in the experiment on CCRF-CEM leukemia, -51.6% (active); in the experiment on MOLT-4 leukemia, 68.2%.
Turning to `COc1cc(-c2cc(-c3ccc(C)cc3)nc3nc(N)[nH]c(=O)c23)ccc1Oc1ccnc2cc(Cl)ccc12`, the growth in the experiment with HCT-15 colon was 88.7%; in the experiment on HT29 colon, 84.6%; in the experiment on SNB-75 CNS, 67.5%; in the experiment with SNB-19 CNS, 74.3%; in the experiment with U251 CNS, 81%; with PC-3 prostate, 70.5%. Moreover, the growth with SK-MEL-5 melanoma is 84%; in the experiment with UACC-62 melanoma, 86.9%; in the experiment on LOX IMVI melanoma, 86.3%; in the experiment on SK-MEL-28 melanoma, 88.3%; in the experiment on SK-MEL-2 melanoma, 93%; in the experiment on SN12C renal, 74.2%. Further, the growth is 56.3% in the experiment on UO-31 renal; 120% in the experiment on TK-10 renal; 93.4% with ACHN renal; 83.2% in the experiment with CAKI-1 renal; 40.6% in the experiment with CCRF-CEM leukemia; 49.1% in the experiment with MOLT-4 leukemia.
Regarding `COc1cc(-c2c(C#N)c(N)n3c(nc4ccccc43)c2C#N)cc(Br)c1OC`, the growth in the experiment with HCT-15 colon is 63.9%; in the experiment on HT29 colon, 32.1%; in the experiment with SNB-75 CNS, -8.28% (active); in the experiment with SNB-19 CNS it was 57.4%; in the experiment with U251 CNS it was 25.3%; in the experiment on PC-3 prostate it was 37.2%. In addition, the growth with SK-MEL-5 melanoma is 35.8%; in the experiment with UACC-62 melanoma, 55.2%; with LOX IMVI melanoma, 52.9%; in the experiment with SK-MEL-28 melanoma, 57.5%; with SK-MEL-2 melanoma, 76.7%; in the experiment on SN12C renal it was 40.1%. The growth in the experiment with UO-31 renal is 17.5%; in the experiment with TK-10 renal it was 11.1%; in the experiment with ACHN renal, 50.1%; with CAKI-1 renal it was 69.1%; with CCRF-CEM leukemia it was 19.6%; in the experiment with MOLT-4 leukemia, 43.3%.
